The entries come from a sample that favours hits as a whole.
NS1 inh: inhibitors of influenza NS1 protein function. Potency, µM (top dose mostly 46.1 µM). 270,000 compounds, 0.4% hits. AID 2326; calls by dose curve; also: actives are rising curves; nearly all actives have a fitted effect of over 50% in size
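Read-out: OD600 growth recovery of NS1-expressing budding yeast. Cells grown overnight at 30C in -URA glucose medium, washed, resuspended and diluted 1:100 in 2% galactose assay medium, pH 6.0. Same strain lacking NS1 served as positive control.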
Cruzain Triton: inhibitors of Trypanosoma cruzi cruzain with detergent; P25779; purified cruzain, Z-FR-AMC fluorescence, 0.01% Triton; 200,000 compounds, 0.43% hits; AID 1478; Potency, µM, hits mostly inhibitors; also: nearly all actives have a fitted effect of over 40% in size
Target sequence (P25779 123-467 limits assumed): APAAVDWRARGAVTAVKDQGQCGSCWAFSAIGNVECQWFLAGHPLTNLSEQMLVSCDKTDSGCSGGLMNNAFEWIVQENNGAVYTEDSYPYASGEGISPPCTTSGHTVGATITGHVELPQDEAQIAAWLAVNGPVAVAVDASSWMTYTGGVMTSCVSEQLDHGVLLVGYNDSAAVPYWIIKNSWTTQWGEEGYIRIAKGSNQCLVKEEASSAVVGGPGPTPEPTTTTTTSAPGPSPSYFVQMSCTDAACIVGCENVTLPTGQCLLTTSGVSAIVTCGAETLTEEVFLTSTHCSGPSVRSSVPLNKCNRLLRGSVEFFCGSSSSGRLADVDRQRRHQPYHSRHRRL
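Detergent-containing arm of a paired screen for aggregation-based inhibition: 0.01% Triton X-100 present. Cruzain at 1.5 nM cleaved 2 uM Z-FR-AMC at pH 5.5 with 5 mM DTT; AMC fluorescence gain over 60 s measured activity.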
Cruzain noTriton: cruzain (T. cruzi) inhibition without detergent | 200,000 compounds, 2.3% hits | AID 1476 | purified cruzain, Z-FR-AMC fluorescence, no detergent | Potency, µM, usual class: inhibitors; also: nearly all actives have a fitted effect of over 40% in size
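Detergent-free condition (0.00005% Triton X-100) in acetate buffer pH 5.5 with DTT. 1.5 nM enzyme and compound were pre-mixed 15 min, then 2 uM Z-FR-AMC substrate added; reaction progress from fluorescence change between first and third reads (60 s).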
Numbers stand for hits; n = inactive; u = inconclusive; x = not tested or not shown. Unless noted, calls follow the shape of the dose curve; as a rule, active = well fitted curve in the direction sought with a large enough effect; inconclusive = small, poorly fitted or top-dose-only effect, or another doubt; inactive = no such curve, though single readings can be large; an effect the other way counts as inactive or inconclusive.

SMILES	NS1 inh	Cruzain Triton	Cruzain noTriton
O=C1CS(=O)(=O)C2(C(=O)N(Cc3ccccc3)c3ccccc32)N1c1ccc(F)c(Cl)c1 (stereo not given)	x	n	2µM
Cn1cc(/C=C(\C#N)C(=O)Nc2ncc(Cc3ccc(Cl)cc3)s2)c2ccccc21	n	n	7.94µM
COc1ccc2[nH]cc(CCNc3nc(-c4ccc(C(=O)N(C)C)cc4)nc4ccccc34)c2c1	x	n	n
COCCN1Cc2c(sc(C)c2C)N(C(=O)c2ccccc2)C1	u	n	n
CCCCN(CC)C(=O)Cn1nc(C)c2c(C)n(-c3ccccc3)nc2c1=O	x	n	n
CC(C)=N/N=C1\NC(=O)C(C)S1 (stereo not given)	n	x	x
CCN(CC)C(=O)CSc1nc2ccccc2c(=O)n1Cc1ccco1	x	n	n
COc1ccc(-n2c(=O)c(-c3ccc(Cl)cc3)nc3cnc(N(C)C)nc32)cc1	x	n	n
Cc1cccc(N2CCN(CCCNc3ncnc4onc(-c5ccc(Cl)cc5)c34)CC2C)c1 (stereo not given)	x	n	n
CCOC(=O)c1c(-c2ccc(F)cc2)csc1NC(=O)c1c(-c2ccccc2)noc1C	n	n	n
CC(=O)Nc1ccc(C2=NNC(=Nc3cccc(S(=O)(=O)N(C)C)c3)SC2)cc1	n	x	x
COc1ccc2[nH]cc(CCNc3ncnc4ccc(-c5cccnc5)cc34)c2c1	x	n	n
O=C(CN1c2ccccc2Sc2ccccc21)NNC(=S)Nc1ccc(Cl)cc1Cl	n	n	10µM
CCn1c(=O)n(-c2ccc(C)c(F)c2)c(=O)c2sc3ccccc3c21	x	n	n
CCCC[N+](=O)[O-]	x	n	n
Clc1ccc(-n2ncc3c(NCC4CCCO4)ncnc32)cc1 (stereo not given)	n	n	n
Cc1nc(NC(=O)c2ccccc2)sc1-c1csc(NCCc2ccccc2)n1	n	n	u
COc1ccc(CNC(=O)C2CCCN(S(=O)(=O)c3ccc4c(ccn4C)c3)C2)c(OC)c1 (stereo not given)	x	n	n
COc1ccccc1N1CCN(C(=O)CSc2ncnc3scc(-c4ccccc4)c23)CC1	n	n	n
O=C(NCCCN1CCN(c2ccc(F)cc2)CC1)c1cc2c(Cl)nc3ccccc3c2s1	x	n	n
Cc1ccc(C)n1-c1nnc(N2CCC(C(=O)Nc3ccccc3Br)CC2)s1	x	n	n
Cc1ccc(S(=O)(=O)N(C)c2ccc(OCC(=O)Nc3nc4c(ccc5ccccc54)s3)cc2)cc1	n	n	4µM
O=C(Nc1ccc2oc(-c3ccc4ccccc4c3)nc2c1)c1cc(Br)ccc1Cl	x	n	n
O=S(=O)(O)c1cc(N=Nc2cccc3ccccc23)c(O)c2ncccc12	n	3.5µM	n
CC(=O)N1CCN(c2ccccc2NC(=O)c2cc(Br)ccc2Cl)CC1	n	n	n
SMILES	NS1 inh	Cruzain Triton	Cruzain noTriton
CCOC(=O)N1CCN(S(=O)(=O)c2ccc(C(=O)N(CCN(CC)CC)c3nc4c(C)cccc4s3)cc2)CC1	n	x	x
CCN(CC)S(=O)(=O)c1ccc2c(c1)N(CC(=O)Nc1ccc(F)cc1F)C(=O)C1CCCN21 (stereo not given)	x	n	n
COc1ccc2c(c1)c1c(c(=O)n(-c3cccc(C)c3)c(=O)n1CC(=O)NCC1CCCO1)n2C (stereo not given)	x	n	n
CCc1ccc(NC(=O)/C(C#N)=C/c2cn(CC(=O)O)c3ccccc23)cc1	n	x	x
Cc1c(Cc2ccccc2)sc(/N=C/c2c(O)ccc3ccccc23)c1C(N)=O	n	n	n
O=C1CSC2(C(=O)N(Cc3ccccc3F)c3ccccc32)N1c1ccc(F)cc1 (stereo not given)	x	n	n
Cc1cccn2c(=O)c3cc(C(=O)NCC4CCCO4)c(=N)n(Cc4cccnc4)c3nc12 (stereo not given)	n	22.4µM	u
Cc1cccc(CNc2nc(-c3ccoc3)nc3ccccc23)c1	x	n	u
Cc1ccc2nc(/C(C#N)=C\c3ccc(Oc4ccc([N+](=O)[O-])cn4)cc3)[nH]c2c1	n	n	10µM
Cn1c(=O)[nH]c(=O)c2c1nc1n2CCN1c1ccccc1	x	n	n
O=C1OC(c2ccccc2)=N/C1=C\N1CCCCC1	n	n	n
COc1ccc(OCC(=O)Nc2nc(-c3ccc(Br)cc3)ns2)cc1	x	n	n
Cc1csc(NC(=O)CSc2nnc(NC(=O)COc3ccccc3)s2)n1	u	n	7.9µM
COc1ccc2[nH]cc(CCNc3nc(-c4ccc(N(C)C)cc4)nc4ccccc34)c2c1	x	n	25.1µM
O=C(NCc1ccccc1F)c1cccc(NC(=O)N2CCSc3ncccc32)c1	x	n	n
Cc1coc2c1c(C)cc1oc(=O)c(CC(=O)NCc3ccc(Cl)cc3)c(C)c12	x	n	n
CCC1CCCCN1C(=O)Cn1c(=O)n(-c2ccccc2C(F)(F)F)c(=O)c2c(C)c(C(=O)N(C)C)sc21 (stereo not given)	x	n	u
COc1ccc(C(=O)Nc2ccc3nc(SCC(=O)N4CCc5ccccc54)sc3c2)cc1	x	n	n
CCc1ccc(-c2cc(C)no2)cc1S(=O)(=O)NCc1ccc(OC)cc1	x	n	n
c1ccc(C2=Nn3c(nnc3-c3cc(-c4ccccc4)n[nH]3)SC2)cc1	n	n	n
CC(C)=CCC[C@](C)(O[C@@H]1O[C@H](CO)[C@@H](O)[C@H](O)[C@H]1O)[C@H]1CC[C@]2(C)[C@@H]1[C@H](O)C[C@@H]1[C@@]3(C)CC[C@H](O[C@@H]4O[C@H](CO)[C@@H](O)[C@H](O)[C@H]4O[C@@H]4O[C@H](CO)[C@@H](O)[C@H](O)[C@H]4O)C(C)(C)[C@@H]3[C@@H](O)C[C@]12C	x	n	u
O=C(NCc1ccccc1Cl)c1cc2cccc3c2n1CCS3	x	n	u
O=C(Nc1ccccc1N1CCN(C(=O)c2ccc(Cl)cc2)CC1)c1cc(Br)ccc1Cl	u	n	7.9µM
N#Cc1ccc(NC(=O)Nc2ccc(Cl)cc2)cc1	n	n	10µM
O=C(N/N=C\c1ccc(Cl)s1)c1ccc(Cn2cccn2)o1	n	n	n
SMILES	NS1 inh	Cruzain Triton	Cruzain noTriton
COc1ccccc1NC(=O)c1c(NC(=O)c2ccco2)sc2c1CCC2	u	n	7.94µM
CCc1c(C)sc(NC(=O)c2cc(-c3ccc(OC)c(OC)c3)on2)c1C#N	n	n	n
Clc1ccc2[nH]c3c(NCCN4CCOCC4)ncnc3c2c1	n	14µM	16µM
COc1ccc(C2CC(=O)N(CC(=O)Nc3ccc(C(F)(F)F)cc3)c3ccccc3S2)cc1 (stereo not given)	x	n	n
Cc1nc(N)sc1-c1csc(NCc2ccccc2)n1	u	n	32µM
S=C(NCc1ccc2c(c1)OCO2)Nc1ccc(-c2nc3ccccc3[nH]2)cc1	n	n	20µM
CNC(=O)C1CCC(Cn2c(=O)[nH]c3ccsc3c2=O)CC1 (stereo not given)	x	n	n
Cc1cc(Br)c(OCc2ccc(C(=O)N/N=C3\CC(=O)CC(C)(C)C3)cc2)c(Br)c1	n	n	10µM
N=C(C[C@@H](O)COc1ccccc1-c1ccccc1)N1CCCCC1	x	n	n
COc1ccccc1C(=O)Nc1cc2cc(Br)ccc2oc1=O	n	n	16µM
Cc1ccc(CCNC(=O)CCCn2c(=O)c3cccn3c3ccc(F)cc32)cc1	x	n	n
CCCCCNC(=O)C(C#N)c1nc2ccccc2nc1N1CCCC1 (stereo not given)	n	n	13µM
Cc1ccc(O)c(C(=O)c2cnc3c(c2)CN(CCC(C)C)C(=O)N3)c1	n	n	10µM
CCCN1CCN(c2nnc(-n3cccc3C(=O)Nc3cc(Cl)ccc3C)s2)CC1	x	n	n
Cc1nc2cnc(N3CCN(C)CC3)nc2n(Cc2ccc(F)cc2)c1=O	x	n	n

Screening data from PubChem BioAssay.
